Measured values from the antibiotic and cytotoxicity screens of Wong et al. (2023).
The campaign covered roughly 39,000 compounds. About 3,300 (8.5%) were called active. This is one part of a sample in which actives are shown more often than they occur.

test system: HepG2; assay: cytotoxicity call (relative viability < 0.9); details: 10 µM

Row | SMILES | cytotoxicity call
1 | C[C@H]1CN([C@@H](C)CO)C(=O)c2cc(NC(=O)Cn3cnnn3)ccc2O[C@H]1CN(C)S(=O)(=O)c1ccc(Cl)cc1 | inactive
2 | Cc1ccc(O)cc1 | inactive
3 | COc1ccccc1CNC(=O)C[C@@H]1C[C@@H]2c3cc(NC(=O)c4ccc5c(c4)OCO5)ccc3O[C@@H]2[C@H](CO)O1 | inactive
4 | COC(=O)CNC(=O)c1ccc(F)cc1 | inactive
5 | C[C@H]1CN([C@@H](C)CO)C(=O)c2cc(-c3cccc(C(=O)N(C)C)c3)cnc2O[C@H]1CN(C)C(=O)Cc1ccccn1 | inactive
6 | C[C@@H]1CN([C@@H](C)CO)C(=O)CCCn2nncc2CO[C@H]1CN(C)S(=O)(=O)c1ccc(C#N)cc1 | inactive
7 | CC(C)C1=CC2=CCC3C(C)(C(=O)O)CCCC3(C)C2CC1 (stereo unspecified) | inactive
8 | Cc1cc(C(=O)Nc2cccc3c2O[C@@H](CN(C)C(=O)Nc2ccccc2)[C@H](C)CN([C@@H](C)CO)C3=O)n(C)n1 | inactive
9 | CN1CCN(C(=O)C[C@H]2CC[C@@H](NC(=O)c3ccc4c(c3)OCO4)[C@H](CO)O2)CC1 | inactive
10 | C[C@H](CO)N1C[C@H](C)[C@H](CN(C)Cc2ccc(Oc3ccccc3)cc2)Oc2cc(Br)ccc2S1(=O)=O | inactive
11 | C[C@H](CO)N1C[C@H](C)[C@H](CN(C)C(=O)Nc2cccc3ccccc23)Oc2c(NC(=O)Nc3ccc(F)cc3)cccc2C1=O | inactive
12 | CCOC(=O)N(C)C[C@@H]1OCc2cn(nn2)CCCC(=O)N([C@@H](C)CO)C[C@@H]1C | inactive
13 | COc1cc(OC)cc(C(=O)Nc2nc(-c3ccc4c(c3)CCN4C(=O)CN3CCOCC3)cs2)c1 | inactive
14 | O=C(C[C@H]1C[C@H]2c3cc(NS(=O)(=O)c4ccc(F)cc4)ccc3O[C@H]2[C@@H](CO)O1)NCCN1CCCCC1 | inactive
15 | CO[C@H](CN(C)S(=O)(=O)c1cn(C)cn1)[C@H](C)CN(C(=O)Nc1ccc(C(F)(F)F)cc1)[C@H](C)CO | inactive
16 | CC(=O)N(C)CCc1ccc(C)[n+]([O-])c1 | inactive
17 | C[C@@H]1CN([C@@H](C)CO)C(=O)c2cccc(NC(=O)c3nc4ccccc4s3)c2O[C@H]1CN(C)C(=O)Nc1cccc2ccccc12 | active
18 | C[C@H](CO)N1C[C@H](C)[C@@H](CN(C)Cc2ccc(C(F)(F)F)cc2)Oc2c(NC(=O)Nc3ccc(C(F)(F)F)cc3)cccc2C1=O | inactive
19 | C[C@H]1CCCCO[C@H](CN(C)S(=O)(=O)c2ccc(Cl)cc2)[C@@H](C)CN([C@@H](C)CO)C(=O)c2cc(NC(=O)Cc3ccccc3)ccc2O1 | active
20 | CN(C)c1nc2c([nH]1)c(=O)[nH]c(=O)n2C | inactive
21 | Cc1noc(C)c1S(=O)(=O)Nc1ccc2c(c1)CC(=O)N([C@H](C)CO)C[C@H](C)[C@H](CN(C)Cc1ccc(-c3ccccc3)cc1)O2 | inactive
22 | Cc1sccc1-c1csc(N)n1 | inactive
23 | C[C@@H]1CN([C@@H](C)CO)C(=O)c2cccc(NC(=O)c3ccncc3)c2O[C@H]1CN(C)Cc1ccc2c(c1)OCO2 | inactive
24 | C[C@@H]1CN([C@@H](C)CO)C(=O)Cc2cc(NS(=O)(=O)c3ccccc3)ccc2O[C@H]1CN(C)Cc1ccc(-c2ccccc2)cc1 | inactive

Row | SMILES | cytotoxicity call
25 | C[C@@H]1CN([C@@H](C)CO)C(=O)Cc2cc(NC(=O)Nc3ccc(F)cc3)ccc2O[C@H]1CN(C)Cc1ccc(Oc2ccccc2)cc1 | active
26 | C[C@@H]1CN([C@H](C)CO)C(=O)Cc2cc(NC(=O)Nc3ccc(F)cc3)ccc2O[C@@H]1CN(C)Cc1ccc(Oc2ccccc2)cc1 | active
27 | C[C@H]1CN([C@@H](C)CO)C(=O)CCCn2nncc2CO[C@@H]1CN(C)C(=O)Nc1cccc2ccccc12 | inactive
28 | CN1CCN(C(=O)C[C@@H]2CC[C@H]3[C@@H](COC[C@H](O)CN3CC3CCCC3)O2)CC1 | inactive
29 | O=C(Cc1n[nH]c(=O)[nH]1)NCc1n[nH]c2c1CCCCC2 | inactive
30 | COc1ccc(S(=O)(=O)Nc2ccc3c(c2)CC(=O)N([C@@H](C)CO)C[C@H](C)[C@H](CN(C)Cc2ccc(Cl)c(Cl)c2)O3)cc1 | active
31 | COC(=O)C1(C)CCCC2(C)c3ccc(C(C)C)cc3C(=O)CC12 (stereo unspecified) | inactive
32 | COc1ccc(NC(=O)Nc2ccc3c(c2)C(=O)N([C@@H](C)CO)C[C@H](C)[C@H](CN(C)C(=O)NC2CCCCC2)OCCCC[C@@H](C)O3)cc1 | inactive
33 | Cc1ccccc1S(=O)(=O)N1C[C@H](O)COC[C@@H]2O[C@@H](CC(=O)NCCc3ccccc3)CC[C@H]21 | inactive
34 | C[C@@H]1CN([C@@H](C)CO)C(=O)Cc2cc(NC(=O)CCN3CCOCC3)ccc2O[C@H]1CN(C)C(=O)Nc1ccc2c(c1)OCO2 | inactive
35 | CO[C@H]1CN(C)C(=O)c2cc(NS(=O)(=O)CC(F)(F)F)ccc2OC[C@H](C)N(Cc2ccccn2)C[C@@H]1C | inactive
36 | C[C@H]1CN([C@@H](C)CO)C(=O)CCCn2cc(nn2)CO[C@@H]1CN(C)C(=O)c1ccc(N2CCN(C)CC2)cc1 | active
37 | C[C@@H]1CN([C@@H](C)CO)C(=O)c2cc(NC(=O)CCC(F)(F)F)ccc2O[C@@H](C)CCCCO[C@H]1CN(C)Cc1ccc(C(F)(F)F)cc1 | inactive
38 | CC(C)(C)c1ccc(CSCc2nc3ccccc3[nH]2)cc1 | active
39 | COC(=O)C1=C(C)NC(C)=C(C(=O)OCCN(C)Cc2ccccc2)C1c1cccc([N+](=O)[O-])c1.Cl (stereo unspecified) | inactive
40 | COCC#Cc1cnc2c(c1)C(=O)N([C@@H](C)CO)C[C@@H](C)[C@H](CN(C)C(=O)Nc1ccc(OC)cc1)O2 | inactive
41 | COc1cccc(S(=O)(=O)N(C)C[C@H]2Oc3ncc(C#CCC(C)C)cc3C(=O)N([C@@H](C)CO)C[C@H]2C)c1 | inactive
42 | C[C@@H]1CN([C@@H](C)CO)C(=O)CCCn2cc(nn2)CO[C@H]1CN(C)S(=O)(=O)c1cccc(C#N)c1 | inactive
43 | COc1ccc(NC(=O)Nc2ccc3c(c2)C(=O)N([C@@H](C)CO)C[C@H](C)[C@@H](CN(C)Cc2ccccc2)OCCCC[C@@H](C)O3)cc1 | inactive
44 | COc1ccc(NC(=O)N(C)C[C@@H]2Oc3ccc(NC(=O)CCCCCC(=O)Nc4ccccc4N)cc3C(=O)N([C@H](C)CO)C[C@H]2C)cc1 | inactive
45 | C[C@@H]1CN([C@@H](C)CO)C(=O)c2cc(NC(=O)C3CCCCC3)ccc2O[C@@H](C)CCCCO[C@H]1CN(C)C(=O)C1CCCCC1 | inactive
46 | C[C@H]1CN([C@@H](C)CO)C(=O)c2cc(C#CCc3ccccc3)cnc2O[C@H]1CN(C)C(=O)C1CCOCC1 | inactive
47 | Cc1noc(C)c1NC(=O)N(C)C[C@H]1Oc2ccc(NS(C)(=O)=O)cc2C(=O)N([C@H](C)CO)C[C@H]1C | inactive
48 | C[C@@H]1CCCCO[C@@H](CN(C)Cc2ccncc2)[C@@H](C)CN([C@@H](C)CO)C(=O)c2cc(NC(=O)Cc3ccccc3)ccc2O1 | inactive

Row | SMILES | cytotoxicity call
49 | C[C@H]1CCCCO[C@H](CN(C)C(=O)Nc2ccc(C(F)(F)F)cc2)[C@@H](C)CN([C@@H](C)CO)C(=O)c2cc(NC(=O)NC3CCCCC3)ccc2O1 | inactive
50 | Cc1noc(C)c1S(=O)(=O)Nc1cccc2c1O[C@H](CN(C)Cc1ccncc1)[C@H](C)CN([C@@H](C)CO)C2=O | inactive
51 | C[C@H]1CCCCO[C@H](CN(C)Cc2ccc3c(c2)OCO3)[C@@H](C)CN([C@@H](C)CO)C(=O)c2cc(NC(=O)Nc3ccc4c(c3)OCO4)ccc2O1 | inactive
52 | O=C(C[C@@H]1C=C[C@H](NC(=O)CN2CCOCC2)[C@H](CO)O1)NC1CCCCC1 | inactive
53 | Cc1ccc(S(=O)(=O)Nc2ccc3c(c2)C(=O)N([C@H](C)CO)C[C@@H](C)[C@H](CN(C)C(=O)Nc2cccc4ccccc24)O3)cc1 | active
54 | COc1ccc(CN(C)C[C@H]2OCCCC[C@@H](C)Oc3ccc(NC(=O)Nc4ccc(OC)cc4)cc3C(=O)N([C@H](C)CO)C[C@@H]2C)cc1 | inactive
55 | C[C@H](CO)N1C[C@H](C)[C@H](CN(C)Cc2ccccc2)OCCCC[C@H](C)Oc2ccc(NC(=O)Nc3ccc(C(F)(F)F)cc3)cc2C1=O | active
56 | Cc1cnc(CNC(=O)[C@H]2C[C@H]3[C@@H](CCN3S(C)(=O)=O)O2)cn1 | inactive
57 | C[C@H](CO)N1C[C@H](C)[C@H](CN(C)C(=O)Nc2ccc(F)cc2)OCCCC[C@H](C)Oc2ccc(NS(=O)(=O)c3ccc(Cl)cc3)cc2C1=O | active
58 | CO[C@H]1/C=C\C=C(/C)C(=O)NC2=CC(=O)C=C(C2=O)[C@H](OC)[C@@H](C)C[C@H](OC)[C@H](O)[C@@H](C)/C=C(\C)[C@@H]1OC(N)=O | inactive
59 | Cc1noc(C)c1NC(=O)N(C)C[C@@H]1Oc2c(NC(=O)c3ccc(-c4nccs4)cc3)cccc2C(=O)N([C@@H](C)CO)C[C@@H]1C | inactive
60 | C[C@@H]1CCCCO[C@@H](CN(C)Cc2ccc3c(c2)OCO3)[C@H](C)CN([C@H](C)CO)C(=O)c2cc(NC(=O)Nc3ccccc3)ccc2O1 | inactive
61 | COc1ccc([Si](C)(C)[C@@H]2[C@@H](CC(=O)N3Cc4ccccc4C[C@H]3CO)O[C@]3(C(=O)N(C)c4c(Br)cc(C)cc43)[C@H]2C)cc1 | inactive
62 | CC(C)(C)OC(=O)CC[C@]12N=C(c3ccc(OCCCO)cc3)O[C@H]1c1ccccc1CN(C(=O)c1ccccc1)C2=O | inactive
63 | c1n[nH]cc1-c1cn[nH]c1 | inactive
64 | C[C@H]1CN([C@@H](C)CO)C(=O)Cc2cc(NC(=O)NC3CCCCC3)ccc2O[C@@H]1CN(C)C(=O)Nc1cccc2ccccc12 | inactive
65 | O=c1[nH][n+](-c2ccccc2)no1 | inactive
66 | C[C@@H]1CCCCO[C@@H](CN(C)S(=O)(=O)c2ccc(Cl)cc2)[C@@H](C)CN([C@@H](C)CO)C(=O)c2cc(NC(=O)Nc3ccc(C(F)(F)F)cc3)ccc2O1 | inactive
67 | COc1ccc(S(=O)(=O)N(C)C[C@H]2OCCCC[C@H](C)Oc3ccc(NC(=O)C4CCCCC4)cc3C(=O)N([C@H](C)CO)C[C@@H]2C)cc1 | active
68 | COCC(=O)N1C[C@@H](C)[C@H](OC)CN(C)C(=O)c2cc(NC(=O)c3ccc(F)cc3)ccc2OC[C@H]1C | inactive
69 | C[C@H]1CN([C@@H](C)CO)C(=O)c2c(c3ccccc3n2C)-c2ccccc2CO[C@H]1CN(C)S(=O)(=O)c1ccc(C(F)(F)F)cc1 | inactive
70 | C[C@@H]1CCCCO[C@H](CN(C)C(=O)C2CCCCC2)[C@@H](C)CN([C@H](C)CO)C(=O)c2cc(NC(=O)Nc3ccc(C(F)(F)F)cc3)ccc2O1 | inactive
71 | C[C@@H]1CN([C@H](C)CO)C(=O)c2cc(C#Cc3ccncc3)cnc2O[C@@H]1CN(C)S(=O)(=O)c1ccccc1F | inactive
